From PubChem BioAssay (NCATS)
Calls of active or inactive are those of the source. The call rests on the fitted dose curve; in most records, active means well fitted curve in the direction sought with a large enough effect; inconclusive means small, poorly fitted or top-dose-only effect, or another doubt; inactive means no such curve, though single readings can be large; an effect the other way counts as inactive or inconclusive.

System: not listed separately
Test: qHTS for Inhibitors of Cell Surface uPA Generation: Validation Assay (AID 493164);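 further: RAW 264.7 macrophage cells exposed to compound for 18 h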
Details: mouse cells, plasminogen activation; series mostly up to 38.3 µM; activity change: at the top concentration
How it was run: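 ATP-Lite luminescence read-out: ATP remains high when uPA activity-dependent LF translocation into the cytoplasm is blocked. RAW 264.7 cells, 18 h compound exposure at 37 C; 7-point titration, 2.45 nM to 38.3 uM final.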
Further: 0% is about no effect.

Compound | activity change
NC(=O)c1cn(Cc2c(F)cccc2F)nn1 | -0.491% (inactive)
CN1CCN(CC(=O)N2c3ccccc3C(=O)Nc3cccnc32)CC1 | 0.302% (inactive)
COc1ccc2c(c1OC)C(=O)O[C@@H]2[C@H]1c2c(cc3c(c2OC)OCO3)CCN1C | 1.57% (inactive)
COc1ccc([C@@H]2Sc3ccccc3N(CCN(C)C)C(=O)[C@@H]2OC(C)=O)cc1 | -0.952% (inactive)
CCOC(=O)C1=C(C)NC(C)=C(C(=O)OC)C1c1cccc([N+](=O)[O-])c1 (stereo unspecified) | -0.0899% (inactive)
CC(C)COCC(CN(Cc1ccccc1)c1ccccc1)N1CCCC1 (stereo unspecified) | -0.684% (inactive)
C[n+]1cc2c3c(ccc2c2ccc4cc5c(cc4c21)OCO5)OCO3 | 1.98% (inactive)
CN(C)C(=O)Oc1ccc[n+](C)c1 | -0.503% (inactive)
CCCC(C(=O)OCCN(CC)CC)(c1ccccc1)c1ccccc1 | -0.731% (inactive)
COC(=O)C1=C(C)NC(C)=C(C(=O)OC(C)(C)CN(C)CCC(c2ccccc2)c2ccccc2)C1c1cccc([N+](=O)[O-])c1 (stereo unspecified) | 1.81% (inactive)
CCn1ccnc1CC1COc2ccccc2O1 (stereo unspecified) | -0.454% (inactive)
NC1=NCC2c3ccccc3Cc3ccccc3N12 (stereo unspecified) | -0.0061% (inactive)
Cc1nc2c([nH]1)c(=O)n(C)c(=O)n2Cc1ccco1 | 0.676% (inactive)
COc1cc(C(=O)OCCCN2CCCN(CCCOC(=O)c3cc(OC)c(OC)c(OC)c3)CC2)cc(OC)c1OC | -0.332% (inactive)
C[C@]12CC[C@@H]3c4ccc(O)cc4C[C@@H](CCCCCCCCCS(=O)CCCC(F)(F)C(F)(F)F)[C@H]3[C@@H]1CC[C@@H]2O (stereo partly specified) | 0.829% (inactive)
Cc1nc2ccccn2c(=O)c1CCN1CCC(C(=O)c2ccc(F)cc2)CC1 | -0.748% (inactive)
Cc1cccc(C)c1NC(=O)C(C)N (stereo unspecified) | -0.398% (inactive)

Compound | activity change
C#CCN(C)CCCOc1ccc(Cl)cc1Cl | -0.251% (inactive)
CC(C)[N+](C)(CCOC(=O)C1c2ccccc2Oc2ccccc21)C(C)C | -0.98% (inactive)
COc1ccc(CN(CCN(C)C)c2ccccn2)cc1 | 0.062% (inactive)
CN1C[C@H](C(=O)N[C@]2(C)O[C@@]3(O)[C@@H]4CCCN4C(=O)[C@H](Cc4ccccc4)N3C2=O)C[C@@H]2c3cccc4[nH]cc(c34)C[C@H]21 | 0.495% (inactive)
CC(=O)[C@@]1(O)CC[C@H]2[C@@H]3CCC4=CC(=O)CC[C@]4(C)[C@H]3CC[C@@]21C | -0.121% (inactive)
CNC1(C)C2CCC(C2)C1(C)C (stereo unspecified) | -2.25% (inactive)
CCOC(=O)C1=C(C)NC(C)=C(C(=O)OC)C1c1cccc(Cl)c1Cl (stereo unspecified) | -0.427% (inactive)
CCCCNc1c(C(=O)OCC)c(C)nc2c1cnn2CC | -0.228% (inactive)
Nc1nc(N)c2nc(-c3ccccc3)c(N)nc2n1 | 1.34% (inactive)
CC1=C(C)C(=O)C(CCCCC#CCCCC#CCO)=C(C)C1=O | 0.881% (inactive)
CN1C(=O)CC[C@H]1c1cccnc1 | -0.483% (inactive)
Cc1nc2sccn2c(=O)c1CCN1CCC(=C(c2ccc(F)cc2)c2ccc(F)cc2)CC1 | 1.43% (inactive)
COc1cc(Cc2cnc(N)nc2N)cc(OC)c1OC | -0.222% (inactive)
C[C@@H](O)[C@H]1C(=O)N2C(C(=O)O)=C(SCCN=CN)C[C@H]12 | 0.492% (inactive)
CN(C)[C@@H]1C(=O)C(C(N)=O)=C(O)[C@@]2(O)C(=O)C3=C(O)c4c(O)ccc(Cl)c4[C@@H](O)[C@H]3C[C@@H]12 | 0.58% (inactive)
C[C@]12CCC(=O)C=C1CC[C@@H]1[C@@H]2C(=O)C[C@@]2(C)[C@H]1CC[C@]2(O)C(=O)CO | 0.855% (inactive)

Target: Galactokinase (Homo sapiens) (UniProt P51570)
Test: qHTS Validation Assay for Inhibitors of Human Galactokinase (GALK) (AID 493189)
Details: purified human GALK enzyme activity, qHTS 7-point titration; series mostly up to 57.5 µM; activity change, negative = inhibition: at the top concentration
How it was run: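 Luminescence from leftover ATP (Kinase-Glo Plus, 10 min) served as read-out after a 1 h room-temperature reaction of 5 nM GALK, 100 uM galactose and 35 uM ATP at pH8.0.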

Sequence of Galactokinase (Homo sapiens) (P51570 whole entry, looked up): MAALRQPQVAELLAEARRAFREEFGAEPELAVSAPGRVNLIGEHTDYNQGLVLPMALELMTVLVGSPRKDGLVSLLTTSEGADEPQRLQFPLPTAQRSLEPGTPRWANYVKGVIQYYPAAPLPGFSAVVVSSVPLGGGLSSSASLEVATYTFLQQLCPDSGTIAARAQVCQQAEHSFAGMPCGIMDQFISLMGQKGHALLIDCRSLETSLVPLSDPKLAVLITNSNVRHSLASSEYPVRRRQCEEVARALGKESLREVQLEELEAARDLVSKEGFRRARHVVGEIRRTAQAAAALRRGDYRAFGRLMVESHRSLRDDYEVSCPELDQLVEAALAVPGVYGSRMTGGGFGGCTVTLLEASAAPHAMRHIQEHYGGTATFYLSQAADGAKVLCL

Compound | activity change, negative = inhibition
CN1CCN(CC(=O)N2c3ccccc3C(=O)Nc3cccnc32)CC1 | -2.55% (inactive)
COc1ccc([C@@H]2Sc3ccccc3N(CCN(C)C)C(=O)[C@@H]2OC(C)=O)cc1 | -0.546% (inactive)
CCOC(=O)C1=C(C)NC(C)=C(C(=O)OC)C1c1cccc([N+](=O)[O-])c1 (stereo unspecified) | 3.02% (inactive)
CC(C)COCC(CN(Cc1ccccc1)c1ccccc1)N1CCCC1 (stereo unspecified) | 2.82% (inactive)
C[n+]1cc2c3c(ccc2c2ccc4cc5c(cc4c21)OCO5)OCO3 | -0.457% (inactive)
CN(C)C(=O)Oc1ccc[n+](C)c1 | -1.69% (inactive)
CCCC(C(=O)OCCN(CC)CC)(c1ccccc1)c1ccccc1 | -9.85% (inactive)
CCn1ccnc1CC1COc2ccccc2O1 (stereo unspecified) | 1.51% (inactive)
Cc1nc2c([nH]1)c(=O)n(C)c(=O)n2Cc1ccco1 | 0.393% (inactive)
COc1cc(C(=O)OCCCN2CCCN(CCCOC(=O)c3cc(OC)c(OC)c(OC)c3)CC2)cc(OC)c1OC | -1.91% (inactive)
Cc1nc2ccccn2c(=O)c1CCN1CCC(C(=O)c2ccc(F)cc2)CC1 | -3.65% (inactive)
C#CCN(C)CCCOc1ccc(Cl)cc1Cl | 1.77% (inactive)
CC(C)[N+](C)(CCOC(=O)C1c2ccccc2Oc2ccccc21)C(C)C | 4.29% (inactive)
COc1ccc(CN(CCN(C)C)c2ccccn2)cc1 | -4.38% (inactive)
CNC1(C)C2CCC(C2)C1(C)C (stereo unspecified) | -0.654% (inactive)
CCOC(=O)C1=C(C)NC(C)=C(C(=O)OC)C1c1cccc(Cl)c1Cl (stereo unspecified) | 0.442% (inactive)
CCCCNc1c(C(=O)OCC)c(C)nc2c1cnn2CC | -2.71% (inactive)
Nc1nc(N)c2nc(-c3ccccc3)c(N)nc2n1 | 3.2% (inactive)
CC1=C(C)C(=O)C(CCCCC#CCCCC#CCO)=C(C)C1=O | 3.59% (inactive)
Cc1nc2sccn2c(=O)c1CCN1CCC(=C(c2ccc(F)cc2)c2ccc(F)cc2)CC1 | -1.08% (inactive)
CN(C)CCCN1c2ccccc2Sc2ccc(C(F)(F)F)cc21 | 3.42% (inactive)
COc1cc(Cc2cnc(N)nc2N)cc(OC)c1OC | -2.32% (inactive)
C[C@]12CCC(=O)C=C1CC[C@@H]1[C@@H]2C(=O)C[C@@]2(C)[C@H]1CC[C@]2(O)C(=O)CO | -14.4% (inactive)
